Only some compounds are listed: those with a hit (about 7.3% of all), similar ones and a draw of the others.
SMN2 splice up = increases expression of the SMN2 splice variant; AID 1458; 210,000 compounds, 2.8% hits; HEK293 SMN2-luciferase splicing reporter, luminescence, 30-36 h; Potency, µM (highest dose often 46.1 µM), for the others: at the highest dose activity change, positive = activation, most hits filed as activators; note: % of control where 0% means no effect; nearly all actives have a fitted effect of over 55% in size
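HEK293 cells carry an SMN2 minigene-luciferase reporter in which exon 7 inclusion puts luciferase in frame. Cells were seeded at 2000 cells/well, attached for 10-12 hours, then exposed to compounds for 30-36 hours at 37C before ONE-Glo luminescence.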
Rab9 prom act = Rab9 promoter activation. Huh7 Rab9 promoter-luciferase reporter, luminescence, 24 h. Potency, µM (highest dose often 9.22 µM), inactives show top-dose activation, negative = inhibition, hits mostly activators. 320,000 compounds, 2.8% hits. AID 485297; note: % of control where 0% means no effect; nearly all actives have a fitted effect of over 60% in size
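Measured in stably transfected Huh7 cells bearing a Rab9 promoter–luciferase construct: 24 h compound treatment at 37 °C, followed by luminescence detection.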
FLuc counter = counter-screen for miR-21 project: firefly luciferase inhibitors or activators. AID 588342. 360,000 compounds, 6.9% hits. Potency, µM (top dose mostly 57.5 µM), without a hit: top-dose activity change, negative = inhibition, usual class: inhibitors. P08659. purified FLuc, Km substrates, luminescence inhibition;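 note: plate controls were vehicle for no effect and reference inhibitor for full effect; nearly all actives have a fitted effect of over 55% in size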
Target sequence (P08659 whole entry, looked up): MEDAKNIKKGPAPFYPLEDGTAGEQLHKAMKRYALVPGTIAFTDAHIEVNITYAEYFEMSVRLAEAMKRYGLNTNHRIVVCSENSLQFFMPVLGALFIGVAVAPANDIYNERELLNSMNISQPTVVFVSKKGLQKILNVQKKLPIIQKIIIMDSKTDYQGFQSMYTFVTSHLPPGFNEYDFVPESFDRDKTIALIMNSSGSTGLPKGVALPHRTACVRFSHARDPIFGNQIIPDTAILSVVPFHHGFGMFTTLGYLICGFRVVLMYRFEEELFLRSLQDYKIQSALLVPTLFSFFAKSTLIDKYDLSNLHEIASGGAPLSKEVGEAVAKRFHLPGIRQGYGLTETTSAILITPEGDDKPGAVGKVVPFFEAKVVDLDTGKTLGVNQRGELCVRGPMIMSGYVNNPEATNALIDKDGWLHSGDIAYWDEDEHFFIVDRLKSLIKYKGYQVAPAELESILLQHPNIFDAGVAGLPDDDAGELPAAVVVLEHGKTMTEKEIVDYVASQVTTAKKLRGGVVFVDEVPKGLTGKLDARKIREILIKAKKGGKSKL
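Biochemical qHTS of compounds, final roughly 60 µM downward over six points, against 10 nM purified firefly luciferase using Km concentrations of substrates (10 uM D-luciferin, 10 uM ATP) in Tris acetate pH 7.5 buffer; luminescence output.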
NPC1 promoter act = activators of NPC1 promoter. Huh7 NPC1 promoter luciferase reporter, 24 h. Potency, µM (series often up to 9.22 µM), without a hit: at the highest dose activation, usual class: activators. 320,000 compounds, 2.4% hits. AID 485313; note: % of control where 0% means no effect; nearly all actives have a fitted effect of over 60% in size
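Quantitative HTS used a cell-based reporter: Huh7 cells stably bearing the NPC1 promoter upstream of luciferase were treated with compounds for 24 h, and promoter activation was read as luminescence.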
Luc counter = counter-screen: inhibitors of Kinase-Glo firefly luciferase; Potency, µM (series often up to 38.3 µM), without a hit: at the top dose activity change, negative = inhibition, hits mostly inhibitors; 200,000 compounds, 0.28% hits; Kinase-Glo luciferase, ATP luminescence, 8 min; Q27757; note: % is set by controls: 0 for no effect and ±100 for the full control effect; nearly all actives have a fitted effect of over 60% in size
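Kinase-Glo luciferase light output from ATP and luciferin was measured with 10 uM ATP, within the enzyme's linear range. Buffer: 50 mM imidazole pH 7.2, 50 mM KCl, 7 mM MgCl2, 0.01% Tween 20, 0.05% BSA; luminescence read after 8 min at ambient temperature.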
Active calls of the source: *; ? = inconclusive; . = no result shown; [ ] = dose if it differs, or a comment. Calls come from the whole dose curve; as a rule, active = well fitted curve in the direction sought with a large enough effect; inconclusive = small, poorly fitted or top-dose-only effect, or another doubt; inactive = no such curve, though single readings can be large; an effect the other way counts as inactive or inconclusive. Potency is the fitted concentration of half-maximal effect.

SMILES	SMN2 splice up	Rab9 prom act	FLuc counter	NPC1 promoter act	Luc counter
FC(F)(F)c1cc(NC(=S)NC23CC4CC(CC(C4)C2)C3)cc(C(F)(F)F)c1	9.0%	.	.	.	2.1%
O=C(O)c1ccc(N/N=C/c2ccc(F)c(F)c2)cc1	1.41µM*	0.316µM*	1.69µM*	0.316µM*	-8.3%
CC(=O)c1ccc(NC(=O)N2CCc3ccccc3C2)cc1	22.4µM*	?	?	21.3%	-0.2%
CN(C(=O)/C=C/c1cnc2ccccc2c1)C1CCCCC1	3.16µM*	1.12µM*	4.26µM*	1.58µM*	-2.3%
CCOc1ccccc1NC(=O)CSc1nc2cc(OC)c(OC)cc2c2nc(CCn3c(C)nc4ccccc43)nn12	3.6%	.	-2.2%	.	.
COc1cc(/C=N/NC(=O)c2cc(-c3ccco3)nc3ccccc23)cc(OC)c1O	.	-2.1%	12µM*	-5.7%	.
COc1ccc(/C=N/n2c(-c3ccco3)nc3ccccc3c2=O)cc1	-32.0%	-1.5%	-15.4%	1.9%	-1.9%
O=C(NCc1ccc(F)cc1)C(=O)NCC(c1cccs1)S(=O)(=O)c1cccs1 (centres undefined)	.	.	2.2%	.	.
CC(=O)c1ccc(NC(=S)N2CCC(Cc3ccccc3)CC2)cc1	.	14.5%	?	-3.2%	.
Cc1ccc(Cl)cc1-n1c(=O)cc(N2CCN(c3ccccc3)CC2)[nH]c1=O	.	.	-13.6%	.	.
CCOC(=O)c1ccc2nc(NC(C)=O)sc2c1	12.6µM*	2.24µM*	?	?	-0.3%
CCCCCN(C(=O)CCC(=O)OCC(=O)c1ccc(CCC)cc1)c1c(N)n(CCCC)c(=O)[nH]c1=O	.	-1.5%	2.69µM*	0.9%	.
CC(C)c1ccc(NC(=O)CSC2=Nc3ccccc3C3=NC(CCC(=O)NCc4ccco4)C(=O)N23)cc1 (centres undefined)	.	.	-2.1%	.	.
C/C(=N\NC(=O)c1ccn[nH]1)c1cn(C)nc1C	11.2µM*	?	12µM*	?	-27.3%
COc1ccc(/C=C(\C#N)C(=O)NCc2cccs2)cc1OC	2.5%	-0.2%	-13.4%	-3.2%	0.6%
Cc1ccc(C(=O)Nc2cccc(C(=O)O)c2)cc1S(=O)(=O)N1CCOCC1	12.6µM*	2.24µM*	1.07µM*	1.26µM*	16.8%
COc1ccc(S(=O)(=O)N2CCCCC2)cc1NC(=O)CSc1ncnc2ccccc12	-45.1%	-46.7%	8.49µM*	-9.8%	0.2%
COc1ccc(OCCSc2nc3ccccc3n2CC(=O)O)cc1	-19.0%	-0.3%	-0.8%	-1.7%	1.4%
COc1cccc(C(=O)O/N=C(\N)c2ccncc2)c1	12.3%	-1.3%	1.35µM*	?	-23.9%
CC1(C)CC(=O)C(C(C2=C(O)CC(C)(C)CC2=O)c2cccs2)C(=O)C1 (centres undefined)	.	-1.2%	16.9µM*	-4.4%	.
CCCCC(=O)OCC(=O)c1ccc(OCC)cc1	-5.4%	10.5%	0.849µM*	17.1%	-23.2%
CC(C)Cn1c(/C=C/c2ccc(F)cc2)nc2ccccc21	17.8µM*	.	2.39µM*	.	.
Cc1ccc2c(c1)N=C(c1ccc(F)cc1)CO2	16.4%	3.16µM*	4.26µM*	3.98µM*	?
O=C(Nc1ccc2c(c1)OCCO2)Nc1ccc2c(c1)OCO2	2.51µM*	0.1µM*	0.953µM*	0.398µM*	-6.9%
CCc1cc(-c2[nH]ncc2-c2ccc3c(c2)OCO3)c(O)cc1O	-52.5%	0.0%	?	7.9%	-2.3%
SMILES	SMN2 splice up	Rab9 prom act	FLuc counter	NPC1 promoter act	Luc counter
CC(=O)c1c(C)oc2ccc(OCc3ccccc3)cc12	.	26.5%	16.9µM*	26.0%	.
CC(=O)Nc1sc(N/N=C/c2ccccc2F)nc1-c1ccc(C)cc1	.	9.6%	7.57µM*	1.4%	.
O=C(NNS(=O)(=O)c1ccc([N+](=O)[O-])cc1)C(=O)Nc1cccc(C(=O)O)c1	.	11.0%	16.9µM*	1.3%	.
Cc1c(C(=O)Oc2ccc(-c3cnc4ccccc4n3)cc2)cccc1[N+](=O)[O-]	24.2%	?	?	?	0.2%
Cc1ccc(C)c(NC(=O)Cn2ncc3c([nH]c4ccccc43)c2=O)c1	.	.	-0.7%	.	.
O=[N+]([O-])c1ccc2nc(-c3ccccc3)oc2c1	11.2µM*	3.16µM*	9.53µM*	2.82µM*	-24.0%
N/C(=N\OC(=O)C1CCCCC1)c1cccnc1	-7.9%	5.8%	19µM*	7.1%	-3.7%
COc1cccc(-n2c(-c3ccco3)nc3c(cnn3-c3ccc(C)cc3)c2=O)c1	-34.8%	.	-4.9%	.	.
COc1ccc2nc(NC(=O)CSc3nc(C)cc(C)n3)sc2c1	-24.0%	-0.6%	-20.0%	-0.7%	8.2%
O=c1c2[nH]c3ccc(F)cc3c2ncn1C1CCCCC1	6.6%	3.98µM*	-10.8%	?	-1.8%
COc1ccc(C(=O)COC(=O)c2ccccc2O)c(OC)c1	.	3.55µM*	6.01µM*	?	.
C/C(=C\C[Si](C)(C)C)CCC=O	-8.7%	.	.	.	0.5%
COc1ccc(NC(=O)Nc2ccccc2F)cc1	11.2µM*	0.447µM*	3.38µM*	0.562µM*	?
O=C(Nc1ncc([N+](=O)[O-])s1)c1ccccc1Br	.	?	?	3.55µM*	.
CN(C)c1ccc(CNc2nc3ccccc3s2)cc1	.	0.251µM*	0.239µM*	0.1µM*	.
CC1=C(C(N)=O)C(c2cccc(Br)c2)n2nc(SCc3ccccc3)nc2N1 (centres undefined)	8.0%	.	0.4%	.	.
CCN(CC)S(=O)(=O)c1cccc(C(=O)Nc2nc3cc4c(cc3s2)OCCO4)c1	-77.3%	-6.4%	9.53µM*	-2.6%	-2.6%
Cc1cncn1CCc1nc2c3ccccc3nc(SCC(=O)Nc3ccccc3F)n2n1	.	.	1.5%	.	.
COc1ccc(/C=N/Nc2nc(-c3ccc(C)cc3)c(NC(C)=O)s2)cc1	.	-2.2%	5.36µM*	10.4%	.
COc1ccc(C(=O)NNC(=O)CCC(=O)Nc2cc(C)on2)cc1	8.4%	1.8%	?	-2.3%	7.9%
O=c1c2c3c(sc2nc2n1CCCCC2)CCCC3	?	?	19µM*	?	2.7%
COc1cc(OC)c(NC(=O)N2CCC(CN3CCCC3)CC2)cc1Cl	.	.	-0.4%	.	.
CCc1nn(CC(=O)NCCc2ccc(OC)cc2OC)c(=O)c2cc3c(OC)cccc3n12	-0.8%	.	-3.6%	.	.
COc1ccc(-c2cc(C(=O)Nc3ccccc3SC)no2)cc1	7.2%	25.4%	-0.5%	4.6%	12.2%
Cc1ccc2c(c1)C=CC(C)N2C(=O)c1ccccc1 (centres undefined)	-13.3%	4.9%	0.6%	-3.4%	9.8%
O=C(CCn1c(=O)c2ccccc2n(CC(=O)Nc2cccc(F)c2)c1=O)NCCc1ccccc1	-11.7%	.	1.1%	.	.
O=C(Nc1ccc2nc(-c3ccc(Br)o3)[nH]c2c1)c1cccs1	-13.3%	23.3%	4.26µM*	-0.2%	-3.8%
